# Test results published in paper PMC7819943, “Rice protein-binding microarrays: a tool to detect cis-acting elements near promoter regions in rice”.
# Over roughly 68,000 sequences, “fluorescence intensity (a.u.)” has its median near 9,100; the highest 2% begin near 16,000. The entries come from a sample that favours the highest values as a whole.
# Molecular target: OsWRKY34 (Oryza sativa, UniProt Q0JBA9 1-250)
# Test: protein-binding microarray (RPBM); PBS, 2% BSA, 51.3 ng/ul salmon testes DNA, 50 uM zinc acetate, 200 nM TF, 25 C, 1 h; high values mean tight binding
# Details: protein: recombinant; tags: N-terminal polyhistidine and DsRed monomer fusion (pET32a); label: CyDye5-dUTP incorporated in the synthesized complementary strand; 3' TTTTT single-stranded linker to array surface; dsDNA, one strand shown
# Outline: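 Transcription factors were made in E. coli BL21-CodonPlus as N-terminal fusions to a polyhistidine tag and DsRed, then purified on Ni–NTA. After primer extension with Cy5-dUTP and blocking with 2% BSA, a custom Agilent array was exposed for 1 h at 25 °C to 200 nM protein in PBS, 2% BSA, salmon testes DNA and 50 µM zinc acetate. Washed arrays were scanned on an Axon 4000B, and the binding signal is per-feature fluorescence intensity in arbitrary units.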
# Chain of OsWRKY34 (Q0JBA9 entry or part of it): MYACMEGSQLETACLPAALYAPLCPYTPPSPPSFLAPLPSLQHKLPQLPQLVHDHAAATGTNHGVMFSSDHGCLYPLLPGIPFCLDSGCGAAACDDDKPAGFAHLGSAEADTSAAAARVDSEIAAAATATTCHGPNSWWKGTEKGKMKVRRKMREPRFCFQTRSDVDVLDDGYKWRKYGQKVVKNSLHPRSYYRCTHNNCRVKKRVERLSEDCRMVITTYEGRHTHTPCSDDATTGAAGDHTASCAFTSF
row,Sequence,binding signal
1,TGTTTGCTTATTACTATTTTTTTTGGGGCGGGAAATTAAACGGAGTCACCTAGTGCAG,14100 fluorescence intensity (a.u.)
2,CTCTCTCTGCTCGAGCCCGAGTAGCCCTCGTCGTCATTCTCGGAGTCACCTAGTGCAG,8950 fluorescence intensity (a.u.)
3,TGTGTTGGTGATGTCGATGTGTGGGTGGTGGTTTTTTTTTCGGAGTCACCTAGTGCAG,13800 fluorescence intensity (a.u.)
4,CTTTTTAGCATATGTTTGACCGTTTGTCTTATTTAAAATACGGAGTCACCTAGTGCAG,9700 fluorescence intensity (a.u.)
5,ACTCATGGATGCAGGTCCACCTACATACGTACTACCACAACGGAGTCACCTAGTGCAG,8570 fluorescence intensity (a.u.)
6,ACCCAAAGCCACCCGCAACAACCGACGACGACGACGACCGCGGAGTCACCTAGTGCAG,18200 fluorescence intensity (a.u.)
7,CCATTATGGTGTTTCTTAGTTGTTTTTTTTGCCTTTTACTCGGAGTCACCTAGTGCAG,8470 fluorescence intensity (a.u.)
8,ATTCTGTATTTATTGTTTGCTGCATTCAGTTTGATTGGTTCGGAGTCACCTAGTGCAG,13900 fluorescence intensity (a.u.)
9,CGTTGACTTTTTTAAAAGTGTTTGACTGTTCGTCTTTTTTCGGAGTCACCTAGTGCAG,30500 fluorescence intensity (a.u.)
10,GGGAGGGCAACTGAAGAGGAGTGGCGAGGGAGGGCTTTTGCGGAGTCACCTAGTGCAG,12200 fluorescence intensity (a.u.)
11,TTTTTGGGTGGGAGTTGTATTTTTTTAACATGTGGGAAAACGGAGTCACCTAGTGCAG,21300 fluorescence intensity (a.u.)
12,ACTTGTTTTACGTTCGGCTAATTAGCTGTTTGACCGTTTCCGGAGTCACCTAGTGCAG,15300 fluorescence intensity (a.u.)
13,TGTGGGTGGGGTTATTTTTTCTTCGTTTTCCTATTTACGACGGAGTCACCTAGTGCAG,15700 fluorescence intensity (a.u.)
14,GCAGGCGGCGGAGGATTTTTGGGAGGGGAAAACGGCGAGTCGGAGTCACCTAGTGCAG,8540 fluorescence intensity (a.u.)
15,GTATGACGCCGTTGACTTTTTGGCCAACGTTTGACCATTCCGGAGTCACCTAGTGCAG,41500 fluorescence intensity (a.u.)
16,TTGGTTGATTTTGATTGCTTTGCTCCTTTTCTGACTTGCTCGGAGTCACCTAGTGCAG,9410 fluorescence intensity (a.u.)
17,TGGTTTTCTGTTTTCTTGGTTTTGGGTGGTGGCAGTTGACCGGAGTCACCTAGTGCAG,23200 fluorescence intensity (a.u.)
18,CGTTTGTACTGTGTGGTGGTTGGTGATTGGGTGTTGTGCCCGGAGTCACCTAGTGCAG,13900 fluorescence intensity (a.u.)
19,CGCTTCGCTGACGGTTGTGTGTTGGTGGGTGCAGGGGTGCCGGAGTCACCTAGTGCAG,12700 fluorescence intensity (a.u.)
20,CCTGTCATGGAGGATGTTTCCTGAAGTTTCAGAGCTGTATCGGAGTCACCTAGTGCAG,8310 fluorescence intensity (a.u.)
21,CGACTTGTTGCCTCAAACAATTCCTGGTTATAAAACACCACGGAGTCACCTAGTGCAG,35500 fluorescence intensity (a.u.)
22,CTTTGGCTTCTTGCCTACCGCGTTCTTGGTGATCGTTGGTCGGAGTCACCTAGTGCAG,8270 fluorescence intensity (a.u.)
23,AAAAGCCGGTCTCCTTCATCTTCCCGTCCGTAAACCCTAACGGAGTCACCTAGTGCAG,10600 fluorescence intensity (a.u.)
24,ACCTGACGGCCCAACCAGGCGACCGCTCTCTCCGTTTTCCCGGAGTCACCTAGTGCAG,8070 fluorescence intensity (a.u.)

row,Sequence,binding signal
1,CCCGTCTCCTCGCCTGCCGATCTCCATCCTGCTAGCAGAGCGGAGTCACCTAGTGCAG,8930 fluorescence intensity (a.u.)
2,AAATGTTACAATCATGCTCCAAACTCACACCTTGTTTAACCGGAGTCACCTAGTGCAG,8540 fluorescence intensity (a.u.)
3,CTTGGTTTCTTGTTGTGCAACTCTCGTCGTCTCGTTCATCCGGAGTCACCTAGTGCAG,11500 fluorescence intensity (a.u.)
4,CACTATCGGCAGTGCAGCCGGCGGCTGGGGCGGGGAGTACCGGAGTCACCTAGTGCAG,9540 fluorescence intensity (a.u.)
5,CGTACTGGGCTGGGCTGGGCTGGGATTCAACCGAACGGGGCGGAGTCACCTAGTGCAG,20400 fluorescence intensity (a.u.)
6,GGCTTCAGTATGAATTCTTACACAACCGTTGGTGTGCTACCGGAGTCACCTAGTGCAG,9250 fluorescence intensity (a.u.)
7,CGAGAGATCGTTGCCCTCCGTATCCACTACTACTACACTCCGGAGTCACCTAGTGCAG,8310 fluorescence intensity (a.u.)
8,CTTCTCTCCTCTCCGCTGTGGTTTCTTGCTGGTTCTTGGACGGAGTCACCTAGTGCAG,10400 fluorescence intensity (a.u.)
9,CTCTCGCGCGAGATGTCCGTGACTCTCTTTTCGTTTACACCGGAGTCACCTAGTGCAG,8420 fluorescence intensity (a.u.)
10,GCATGGTGGCGGCGGGAAGGAGGAGTGGGGCGGCGGGTGCCGGAGTCACCTAGTGCAG,16100 fluorescence intensity (a.u.)
11,TTTTTGTGTGTGTGCTGTGTTCTTGGGTTTCTTGGCAATGCGGAGTCACCTAGTGCAG,8650 fluorescence intensity (a.u.)
12,GGTTAGGGTTTGGGGTGGGGAGGGGTGGATGCGCGTGGGCCGGAGTCACCTAGTGCAG,21600 fluorescence intensity (a.u.)
13,CCATATCGTTTTGACGTTTTTAGTGTAGGTCAATTTATAGCGGAGTCACCTAGTGCAG,8170 fluorescence intensity (a.u.)
14,GATTTTTAGTGAATATAATGAAATTTCACAGGGGAGGGGCCGGAGTCACCTAGTGCAG,13400 fluorescence intensity (a.u.)
15,TTTGACACCGTTGATTTTTTAATATGTGTTTGACCATTCGCGGAGTCACCTAGTGCAG,9260 fluorescence intensity (a.u.)
16,AAATTTAAAGTAATTTGACTTTGAAAGTCAAAACTTGTAACGGAGTCACCTAGTGCAG,8600 fluorescence intensity (a.u.)
17,CGCTTCCATCTCTCTCTGTCTCTCTTCTTTTTGACCTCTTCGGAGTCACCTAGTGCAG,11900 fluorescence intensity (a.u.)
18,TTAATTACTTCCTTTTCTTTTCTTTTCTTTTCCTTTTTTTCGGAGTCACCTAGTGCAG,8110 fluorescence intensity (a.u.)
19,TTAATGTATGACGCCGTTGACTTTTTAATCAACGTTTGACCGGAGTCACCTAGTGCAG,25900 fluorescence intensity (a.u.)
20,ACGCGCGCTACATTCTCCACCTCTCCACCATTCCAAACTGCGGAGTCACCTAGTGCAG,9850 fluorescence intensity (a.u.)
21,ATCGGTGGTGGTGGTGGTGGTGGCCATGAGTCTCGTTTGACGGAGTCACCTAGTGCAG,27500 fluorescence intensity (a.u.)
22,CACACCACACACTGATGCAACGGCACTTAAGCGCACGAAGCGGAGTCACCTAGTGCAG,8060 fluorescence intensity (a.u.)
23,AATCTATCCCAGCCTAAATCTCACTGTTTCATGCACAACTCGGAGTCACCTAGTGCAG,8350 fluorescence intensity (a.u.)
